# Test results: PubChem BioAssay (EPA / NIEHS)
# Active and inactive are the calls of the source. The calls were made as follows: active = hit-call score of the fitted dose curve at least 0.9, where 1 is the maximum; inactive = score below 0.9.
# Legend:
# [1] = read-out: Fatty acid synthase (Homo sapiens) (UniProt P49327); assay: LTEA_HepaRG_FASN: Life Technologies and Expression Analysis (LTEA) Assay for Fatty Acid Synthase (FASN) using HepaRG (AID 2283448); settings: mRNA level, 48 h; actives raise or lower the signal
# Outline: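 Transcript-level assay: HepaRG liver cells are treated for 48 h across an eight-point range topping at 100 uM, and FASN mRNA, normalized to three housekeeping genes, is compared with DMSO controls in both directions.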
# [2] = read-out: Cyclin D2 (CCND2), CCND2 (gene 894); assay: LTEA_HepaRG_CCND2: Life Technologies and Expression Analysis (LTEA) Assay for Cyclin D2 (CCND2) using HepaRG (AID 2283449); settings: mRNA level, 48 h; actives raise or lower the signal
# Outline: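 Read-out is CCND2 mRNA level measured by qRT-PCR in human HepaRG liver cells and normalised to three housekeeping genes. Chemicals were applied for 48 h at up to 100 uM, with gain or loss fitted relative to 0.5% DMSO.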
# [3] = read-out: Cyclin Dependent Kinase Inhibitor 1A (CDKN1A), CDKN1A (gene 1026); assay: LTEA_HepaRG_CDKN1A: Life Technologies and Expression Analysis (LTEA) Assay for Cyclin Dependent Kinase Inhibitor 1A (CDKN1A) using HepaRG (AID 2283450); settings: mRNA level, 48 h; actives raise or lower the signal
# Outline: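 Cryopreserved HepaRG cells were plated and cultured 48 h, then switched to serum-free induction medium. Chemicals (eight half-log concentrations, top 100 uM, 0.5% DMSO) were applied for 48 h. Lysates underwent qRT-PCR for CDKN1A with housekeeping normalization.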
# [4] = read-out: Cyclin D1 (CCND1), CCND1 (gene 595); assay: LTEA_HepaRG_CCND1: Life Technologies and Expression Analysis (LTEA) Assay for Cyclin D1 (CCND1) using HepaRG (AID 2283451); settings: mRNA level, 48 h; actives raise or lower the signal;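 as to AC50: TaqMan qRT-PCR transcript level normalised to ACTB GAPDH and POLR2A housekeeping genes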
# Outline: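 Human liver HepaRG line; 48 h dosing, 8 conc. ≤100 uM, 0.5% DMSO; TaqMan qRT-PCR mRNA, 3 housekeeping genes; bidirectional curve fit vs DMSO.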
# [5] = read-out: catalase (CAT), CAT (gene 847); assay: LTEA_HepaRG_CAT: Life Technologies and Expression Analysis (LTEA) Assay for catalase (CAT) using HepaRG (AID 2283452); settings: mRNA level, 48 h; actives raise or lower the signal
# Outline: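 Expression of CAT was quantified by TaqMan qRT-PCR with ACTB/GAPDH/POLR2A normalization after 48 h chemical exposure of HepaRG. Eight-point half-log series, top 100 uM, in 0.5% DMSO; gain or loss fitted against vehicle.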
# [6] = read-out: flavin-containing dimethylaniline monooxygenases 3 (FMO3), FMO3 (gene 2328); assay: LTEA_HepaRG_FMO3: Life Technologies and Expression Analysis (LTEA) Assay for flavin-containing dimethylaniline monooxygenases 3 (FMO3) using HepaRG (AID 2283453); settings: mRNA level, 48 h; actives raise or lower the signal;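 as to AC50: FMO3 transcript by TaqMan qRT-PCR normalized to ACTB GAPDH and POLR2A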
# Outline: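 HepaRG, 48 h exposure, 8-pt half-log series from 100 uM, 0.5% DMSO vehicle, duplicates; FMO3 transcript by Fluidigm TaqMan qRT-PCR, housekeeping-normalized; gain/loss fit vs DMSO.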
# [7] = read-out: Cytochrome P450 (CYP1A1), CYP1A1 (gene 1543); assay: LTEA_HepaRG_CYP1A1: Life Technologies and Expression Analysis (LTEA) Assay for Cytochrome P450 (CYP1A1) using HepaRG (AID 2283454); settings: mRNA level, 48 h; actives raise or lower the signal
# Outline: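 Induction of CYP1A1 mRNA in a human hepatic cell line was measured 48 h after dosing, with 1 mM phenobarbital as induction positive control and 0.5% DMSO vehicle as baseline for bidirectional curve fitting.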
# [8] = read-out: CFLAR gene, CFLAR (gene 8837); assay: LTEA_HepaRG_CFLAR: Life Technologies and Expression Analysis (LTEA) Assay for CFLAR gene using HepaRG (AID 2283455); settings: mRNA level, 48 h; actives raise or lower the signal
# Outline: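 HepaRG, 48 h exposure, 8-pt conc-response (100 uM top, half-log), 0.5% DMSO vehicle, duplicates. CFLAR expression by qRT-PCR; ACTB/GAPDH/POLR2A normalization; gain or loss fit vs DMSO baseline.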
# [9] = read-out: Forkhead box O1 (FOXO1), FOXO1 (gene 2308); assay: LTEA_HepaRG_FOXO1: Life Technologies and Expression Analysis (LTEA) Assay for Forkhead box O1 (FOXO1) using HepaRG (AID 2283456); settings: mRNA level, 48 h; actives raise or lower the signal
# Outline: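 Readout is FOXO1 transcript level by multiplexed qRT-PCR against three housekeeping genes, curve-fitted in both directions relative to 0.5% DMSO vehicle. Human HepaRG cultures received chemicals for 48 h, up to 100 uM in half-log steps.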
# [10] = read-out: growth arrest and DNA damage 45 (GADD45A), GADD45A (gene 1647); assay: LTEA_HepaRG_GADD45A: Life Technologies and Expression Analysis (LTEA) Assay for growth arrest and DNA damage 45 (GADD45A) using HepaRG (AID 2283458); settings: mRNA level, 48 h; actives raise or lower the signal
# Outline: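 Human HepaRG liver cells are treated in duplicate for 48 h with chemicals in 0.5% DMSO, highest concentration 100 uM. Expression is read by qRT-PCR and analyzed in both directions against vehicle.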
# [11] = read-out: Forkhead box O3 (FOXO3), FOXO3 (gene 2309); assay: LTEA_HepaRG_FOXO3: Life Technologies and Expression Analysis (LTEA) Assay for Forkhead box O3 (FOXO3) using HepaRG (AID 2283459); settings: mRNA level, 48 h; actives raise or lower the signal
# Outline: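 HepaRG, 48 h post-dose; 8 conc., half-log from 100 uM, 0.5% DMSO, duplicates; serum-free induction medium. Readout: FOXO3 mRNA, TaqMan qRT-PCR, housekeeping-normalized. Bidirectional curve fit vs DMSO baseline.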
# [12] = read-out: ABC Transporter (ABCB1), ABCB1 (gene 5243); assay: LTEA_HepaRG_ABCB1: Life Technologies and Expression Analysis (LTEA) Assay for ABC Transporter (ABCB1) using HepaRG (AID 2283460); settings: mRNA level, 48 h; actives raise or lower the signal
# Outline: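 Expression of ABCB1 was quantified by qRT-PCR against three housekeeping genes after human HepaRG cultures received test chemicals for 48 hours. Concentrations spanned eight half-log steps topping at 100 uM in 0.5% DMSO; gain or loss of signal was fitted relative to vehicle.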
# [13] = read-out: growth arrest and DNA damage 45 (GADD45B), GADD45B (gene 4616); assay: LTEA_HepaRG_GADD45B: Life Technologies and Expression Analysis (LTEA) Assay for growth arrest and DNA damage 45 (GADD45B) using HepaRG (AID 2283461); settings: mRNA level, 48 h; actives raise or lower the signal
# Outline: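 Values are bidirectional concentration-response fits against 0.5% DMSO controls. Underlying data: qRT-PCR mRNA levels in human HepaRG liver cells treated 48 h in serum-free induction medium, eight concentrations topping at 100 uM.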
# [14] = read-out: ABC Transporter (ABCC3), ABCC3 (gene 8714); assay: LTEA_HepaRG_ABCC3: Life Technologies and Expression Analysis (LTEA) Assay for ABC Transporter (ABCC3) using HepaRG (AID 2283462); settings: mRNA level, 48 h; actives raise or lower the signal
# Outline: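 Differentiated HepaRG liver cells receive test chemicals at eight concentrations (max 100 uM) for 48 h. Expression of ABCC3 is quantified by qRT-PCR against ACTB, GAPDH and POLR2A, and activity is fitted in both directions against the DMSO control.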
# [15] = read-out: ABC Transporter (ABCB11), ABCB11 (gene 8647); assay: LTEA_HepaRG_ABCB11: Life Technologies and Expression Analysis (LTEA) Assay for ABC Transporter (ABCB11) using HepaRG (AID 2283463); settings: mRNA level, 48 h; actives raise or lower the signal
# Outline: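 ABCB11 transcript levels are read by Fluidigm TaqMan qRT-PCR after 48 h chemical treatment of human HepaRG cells. Concentrations span 100 uM downward in half-log steps with 0.5% DMSO; gain or loss is fitted against DMSO controls.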
# [16] = read-out: ABC Transporter (ABCC2), ABCC2 (gene 1244); assay: LTEA_HepaRG_ABCC2: Life Technologies and Expression Analysis (LTEA) Assay for ABC Transporter (ABCC2) using HepaRG (AID 2283464); settings: mRNA level, 48 h; actives raise or lower the signal
# Outline: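 Gene expression of ABCC2 was determined by qRT-PCR in HepaRG cells exposed 48 h to chemicals (highest 100 uM, half-log dilutions). Activity was fitted in both directions relative to 0.5% DMSO vehicle.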
# [17] = read-out: Broad substrate specificity ATP-binding cassette transporter ABCG2 (Homo sapiens) (UniProt Q9UNQ0); assay: LTEA_HepaRG_ABCG2: Life Technologies and Expression Analysis (LTEA) Assay for ABC Transporter (ABCG2) using HepaRG (AID 2283465); settings: mRNA level, 48 h; actives raise or lower the signal
# Outline: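 Read-out is ABCG2 mRNA induction or loss quantified by qRT-PCR after 48 h chemical treatment of human HepaRG cells, normalized to three housekeeping genes. Concentrations reached 100 uM top in half-log steps; fitting was bidirectional against 0.5% DMSO.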
# [18] = read-out: ATP-citrate lyase (ACLY), ACLY (gene 47); assay: LTEA_HepaRG_ACLY: Life Technologies and Expression Analysis (LTEA) Assay for ATP-citrate lyase (ACLY) using HepaRG (AID 2283466); settings: mRNA level, 48 h; actives raise or lower the signal
# Outline: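 HepaRG, 48 h exposure, 8-pt half-log dilutions (top 100 uM), 0.5% DMSO. Readout: ACLY mRNA, TaqMan qRT-PCR, housekeeping-normalized (ACTB/GAPDH/POLR2A). Bidirectional curve fit vs DMSO.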
# [19] = CEETOX_H295R_TESTO: CeeTox H295R High-throughput Steroidogenesis Assay for Testosterone (TESTO) (AID 2283457); settings: actives raise or lower the signal;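 also: cells exposed to chemicals for 48 h before medium collection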
# Outline: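 Testosterone synthesis is assessed in human adrenocortical H295R cells after 48 h of chemical exposure, using HPLC-MS/MS of extracted medium. Activity is fitted in both directions against DMSO control.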
# Broad substrate specificity ATP-binding cassette transporter ABCG2 (Homo sapiens), sequence (Q9UNQ0 whole entry, looked up): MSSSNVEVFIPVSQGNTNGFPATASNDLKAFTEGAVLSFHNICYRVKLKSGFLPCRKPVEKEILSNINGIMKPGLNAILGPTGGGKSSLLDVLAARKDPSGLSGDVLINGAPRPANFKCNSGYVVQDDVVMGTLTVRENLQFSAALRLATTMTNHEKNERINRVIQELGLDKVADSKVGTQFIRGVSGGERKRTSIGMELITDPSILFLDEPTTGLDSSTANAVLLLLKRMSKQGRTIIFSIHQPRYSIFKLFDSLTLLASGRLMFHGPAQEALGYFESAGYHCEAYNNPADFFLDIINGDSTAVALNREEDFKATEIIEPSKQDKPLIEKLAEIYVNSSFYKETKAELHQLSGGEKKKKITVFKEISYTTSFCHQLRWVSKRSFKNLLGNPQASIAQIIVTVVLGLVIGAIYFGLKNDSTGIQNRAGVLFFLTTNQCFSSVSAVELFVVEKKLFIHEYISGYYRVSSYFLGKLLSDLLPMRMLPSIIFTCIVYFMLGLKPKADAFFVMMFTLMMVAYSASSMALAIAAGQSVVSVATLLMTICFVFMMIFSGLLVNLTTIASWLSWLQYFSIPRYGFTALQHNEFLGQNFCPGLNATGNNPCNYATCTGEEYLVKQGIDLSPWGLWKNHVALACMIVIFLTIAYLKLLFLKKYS
# Fatty acid synthase (Homo sapiens), sequence (P49327 whole entry, looked up): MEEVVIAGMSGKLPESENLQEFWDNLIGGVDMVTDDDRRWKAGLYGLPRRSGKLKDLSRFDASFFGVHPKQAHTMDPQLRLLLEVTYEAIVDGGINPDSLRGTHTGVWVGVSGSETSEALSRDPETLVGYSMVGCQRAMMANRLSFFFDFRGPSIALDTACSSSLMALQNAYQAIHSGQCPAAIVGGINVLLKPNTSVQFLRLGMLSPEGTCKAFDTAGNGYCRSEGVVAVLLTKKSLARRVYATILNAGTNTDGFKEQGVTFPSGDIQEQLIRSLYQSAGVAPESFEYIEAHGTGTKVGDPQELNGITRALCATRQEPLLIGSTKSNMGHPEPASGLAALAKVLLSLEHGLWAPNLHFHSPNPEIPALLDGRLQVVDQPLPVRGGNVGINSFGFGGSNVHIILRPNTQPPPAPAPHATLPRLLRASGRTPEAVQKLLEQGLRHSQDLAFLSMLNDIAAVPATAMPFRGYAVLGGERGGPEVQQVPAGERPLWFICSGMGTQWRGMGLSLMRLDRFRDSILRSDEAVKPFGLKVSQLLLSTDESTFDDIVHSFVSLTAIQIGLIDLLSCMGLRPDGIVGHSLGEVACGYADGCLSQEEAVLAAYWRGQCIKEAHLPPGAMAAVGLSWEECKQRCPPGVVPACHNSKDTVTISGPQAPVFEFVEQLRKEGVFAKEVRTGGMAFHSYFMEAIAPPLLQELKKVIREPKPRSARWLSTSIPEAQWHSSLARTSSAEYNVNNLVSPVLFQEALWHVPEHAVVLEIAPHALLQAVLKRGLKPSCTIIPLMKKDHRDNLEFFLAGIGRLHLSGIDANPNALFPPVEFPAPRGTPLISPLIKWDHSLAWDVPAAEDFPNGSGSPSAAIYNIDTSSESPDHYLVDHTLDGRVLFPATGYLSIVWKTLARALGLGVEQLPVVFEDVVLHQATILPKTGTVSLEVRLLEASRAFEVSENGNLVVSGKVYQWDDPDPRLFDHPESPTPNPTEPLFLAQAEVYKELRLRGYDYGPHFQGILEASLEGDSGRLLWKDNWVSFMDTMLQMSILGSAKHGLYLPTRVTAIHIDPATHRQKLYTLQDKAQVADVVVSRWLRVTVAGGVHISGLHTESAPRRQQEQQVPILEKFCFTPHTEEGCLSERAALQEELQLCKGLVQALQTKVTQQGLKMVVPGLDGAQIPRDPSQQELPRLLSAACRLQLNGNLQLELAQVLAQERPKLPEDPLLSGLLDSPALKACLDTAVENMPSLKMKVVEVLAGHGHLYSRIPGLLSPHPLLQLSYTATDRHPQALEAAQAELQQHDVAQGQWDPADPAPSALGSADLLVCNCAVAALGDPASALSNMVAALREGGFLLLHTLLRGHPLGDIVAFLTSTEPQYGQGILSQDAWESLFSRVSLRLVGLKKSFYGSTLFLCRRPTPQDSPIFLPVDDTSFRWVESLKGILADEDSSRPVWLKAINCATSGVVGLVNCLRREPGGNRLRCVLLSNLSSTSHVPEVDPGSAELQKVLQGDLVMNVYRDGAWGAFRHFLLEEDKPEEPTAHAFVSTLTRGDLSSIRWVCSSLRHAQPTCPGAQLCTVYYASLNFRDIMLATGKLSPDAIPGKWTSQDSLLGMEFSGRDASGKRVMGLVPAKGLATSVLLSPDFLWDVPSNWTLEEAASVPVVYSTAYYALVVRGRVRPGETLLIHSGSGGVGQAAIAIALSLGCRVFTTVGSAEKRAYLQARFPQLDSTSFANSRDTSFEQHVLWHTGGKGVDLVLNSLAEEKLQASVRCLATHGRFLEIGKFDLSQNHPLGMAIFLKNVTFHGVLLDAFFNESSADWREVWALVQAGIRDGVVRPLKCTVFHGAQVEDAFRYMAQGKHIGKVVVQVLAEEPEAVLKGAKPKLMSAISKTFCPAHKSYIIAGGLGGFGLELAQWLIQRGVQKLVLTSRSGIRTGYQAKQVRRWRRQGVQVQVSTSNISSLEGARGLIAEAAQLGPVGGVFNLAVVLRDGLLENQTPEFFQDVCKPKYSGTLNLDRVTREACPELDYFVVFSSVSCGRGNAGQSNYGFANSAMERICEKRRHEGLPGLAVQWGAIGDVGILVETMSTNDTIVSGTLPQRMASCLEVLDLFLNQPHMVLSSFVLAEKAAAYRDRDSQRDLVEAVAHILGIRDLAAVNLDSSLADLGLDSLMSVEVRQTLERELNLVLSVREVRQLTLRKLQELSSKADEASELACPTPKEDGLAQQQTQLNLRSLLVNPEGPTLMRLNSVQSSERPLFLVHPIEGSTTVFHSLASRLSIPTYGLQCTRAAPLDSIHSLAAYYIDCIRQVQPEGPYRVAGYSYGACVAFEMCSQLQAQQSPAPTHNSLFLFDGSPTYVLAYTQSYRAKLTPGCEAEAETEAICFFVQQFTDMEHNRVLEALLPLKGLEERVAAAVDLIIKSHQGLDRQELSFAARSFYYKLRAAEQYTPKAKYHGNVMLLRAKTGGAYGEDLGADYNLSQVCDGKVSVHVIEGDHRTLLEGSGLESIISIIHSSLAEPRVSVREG
smiles,measurement,setting,value
CCCCCCCCCCCCN1CCCC1=O,outcome,[1],inactive
same,outcome,[2],inactive
same,outcome,[3],inactive
same,outcome,[4],inactive
same,outcome,[5],inactive
same,outcome,[6],inactive
same,AC50,[7],68.2 µM (active)
same,outcome,[8],inactive
same,outcome,[9],inactive
same,outcome,[10],inactive
same,outcome,[11],inactive
same,outcome,[12],inactive
same,outcome,[13],inactive
same,outcome,[14],inactive
same,outcome,[15],inactive
same,outcome,[16],inactive
same,outcome,[17],inactive
same,outcome,[18],inactive
OCCC(F)(F)C(F)(F)C(F)(F)C(F)(F)C(F)(F)C(F)(F)F,outcome,[1],inactive
same,outcome,[2],inactive
same,outcome,[3],inactive
same,outcome,[4],inactive
same,outcome,[5],inactive
same,outcome,[6],inactive
same,AC50,[7],84.4 µM (active)
same,outcome,[8],inactive
same,outcome,[9],inactive
same,outcome,[10],inactive
same,outcome,[11],inactive
same,outcome,[12],inactive
same,outcome,[13],inactive
same,outcome,[14],inactive
same,outcome,[15],inactive
same,outcome,[17],inactive
same,outcome,[18],inactive
CN1CCN(c2ccccc2/C=C2\SCCN(c3ccc(Cl)c(Cl)c3)C2=O)CC1,outcome,[1],inactive
same,outcome,[2],inactive
same,outcome,[3],inactive
same,outcome,[4],inactive
same,outcome,[5],inactive
same,AC50,[6],50 µM (active)
same,AC50,[7],1.56 µM (active)
same,outcome,[8],inactive
same,AC50,[9],90.3 µM (active)
same,outcome,[10],inactive
same,AC50,[11],69 µM (active)
same,outcome,[12],inactive
same,AC50,[13],50 µM (active)
same,AC50,[14],11.5 µM (active)
same,AC50,[15],22.5 µM (active)
same,outcome,[17],inactive
same,outcome,[18],inactive
C[C@@H]1C[C@H]2[C@@H]3CCC4=CC(=O)C=C[C@]4(C)[C@@]3(F)[C@@H](O)C[C@]2(C)[C@@]1(O)C(=O)COP(=O)(O)O,outcome,[1],inactive
same,outcome,[2],inactive
same,outcome,[3],inactive
same,outcome,[4],inactive
same,outcome,[5],inactive
same,outcome,[6],inactive
same,outcome,[7],inactive
same,outcome,[8],inactive
same,outcome,[9],inactive
same,outcome,[10],inactive
same,outcome,[11],inactive
same,outcome,[12],inactive
same,outcome,[13],inactive
same,outcome,[14],inactive
same,outcome,[15],inactive
same,outcome,[17],inactive
same,outcome,[18],inactive
O=c1c(-c2ccc(O)cc2)coc2cc(O)ccc12,outcome,[1],inactive
same,outcome,[2],inactive
same,outcome,[3],inactive
same,outcome,[4],inactive
same,outcome,[5],inactive
same,outcome,[6],inactive
same,outcome,[7],inactive
same,outcome,[8],inactive
same,outcome,[9],inactive
same,AC50,[19],16.4 µM (active)
same,outcome,[10],inactive
same,outcome,[11],inactive
same,outcome,[12],inactive
same,outcome,[13],inactive
same,outcome,[14],inactive
same,outcome,[15],inactive
same,outcome,[17],inactive
same,outcome,[18],inactive
CCc1nn(C2CCCCC2)c2cc(C3(C#N)CCC(C(=O)O)CC3)ccc12 (centres undefined),AC50,[1],85.1 µM (active)
same,outcome,[2],inactive
same,AC50,[3],73.2 µM (active)
same,AC50,[4],19.5 µM (active)
same,AC50,[5],77.2 µM (active)
same,AC50,[6],83.7 µM (active)
same,AC50,[7],14.4 µM (active)
same,AC50,[8],8.95 µM (active)
same,AC50,[9],86 µM (active)
same,AC50,[10],77.6 µM (active)
same,outcome,[11],inactive
same,AC50,[12],12.4 µM (active)
same,outcome,[13],inactive
same,outcome,[14],inactive
same,AC50,[15],82.8 µM (active)
same,AC50,[17],13 µM (active)
same,AC50,[18],25.5 µM (active)
